This is part of a sample that, as a whole, favours compounds with a hit. Of some 83,000 tested, about 20% had one in any assay.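 Assay: single dose, 48 h. Readout: percent growth (0 = no net growth; negative = cell death). Active: <10.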 Active and inactive are the calls of the source.
Test system: HL-60(TB) leukemia
Experiment: NCI-60 one-dose screen, 48 h (100 = growth as untreated, 0 = no growth, -100 = all killed)
Settings: 10 µM unless noted

SMILES	growth
c1cc2ccc3cc2cc1CNCCOCCNCc1ccc2ccc(cc2c1)CNCCOCCNC3	15.9% (inactive)
CCOc1ncc([N+](=O)[O-])c(OCC)n1	108% (inactive)
COc1ccc2c(c1)c(/C(O)=C1\COC(=O)C1=O)cn2Cc1ccc(F)cc1	85.6% (inactive)
COc1ccc(C(=O)C2=CC(=O)C(=O)C2)cc1OC	110% (inactive)
O=C(c1ccccc1)C(Br)[N+](=O)[O-] (stereo not given)	62.3% (inactive)
O=C1CCc2c(sc3[nH]c(=S)n(Cc4ccccc4)c(=O)c23)C1	10.9% (inactive)
CCCCCCCCCCCCCCCc1ccc(N)c(OC2OC(CO)C(O)C(O)C2O)c1 (stereo not given)	23% (inactive)
O=C(Nc1ccc(-n2ccc3c(NC(=O)c4ccccc4)ncnc32)cc1)c1ccc(Cl)c(C(F)(F)F)c1	34.6% (inactive)
O=c1[nH]c(-c2ccccn2)nc2sc3c(c12)CCCCC3	21.8% (inactive)
CC(CN(C)C)Oc1ccc(OC(C)CN(C)C)c2c1C(=O)c1ccccc1C2=O (stereo not given)	39.2% (inactive)
COc1ccc(-c2c[nH]c(C(=O)O)c2-c2cc(OC)c3c(c2OC)OCO3)cc1	105% (inactive)
O=C(O)c1cc(I)ccc1O	103% (inactive)
COc1ccc(NC(=O)c2sc3nc(C)c(C(C)=O)cc3c2N)cc1	94% (inactive)
NC(CCl)=NCC12CC3CC(CC(C3)C1)C2	-30.2% (active)
Cc1ccc(-c2csc(NC(=O)CCCCl)n2)cc1	109% (inactive)
CC1(C)OB(O)c2cc(-c3nc4ccc5[nH]ncc5c4c4c3CCCC4)ccc21	90.7% (inactive)
CCOC(=O)NC(Cc1ccccc1)c1ccccc1 (stereo not given)	94.2% (inactive)
N/C(=N\C(N)=N\c1nc2ccccc2s1)c1cnccn1	0.412% (active)
N[C@@H](Cc1ccccc1)[C@@H](O)C(=O)NCc1ccc(F)cc1	101% (inactive)
O=C1/C(=C/c2ccc(O)cc2)COc2ccc(O)cc21	96.2% (inactive)

SMILES	growth
CO[C@@H](C(=O)N1Cc2[nH]nc(NC(=O)c3ccc(N4CCN(C)CC4)cc3)c2C1)c1ccccc1	16.8% (inactive)
CNCCCNc1nc2ccccc2c2c(=O)c3cc(OC)ccc3sc12	56.2% (inactive)
O=S(=O)(Nc1ccc(Br)cc1)c1ccc(-c2cnc(C3CC3)o2)cc1	-36% (active)
Oc1ccc(O)cc1	48.4% (inactive)
CCCCC(O)c1ccccc1 (stereo not given)	99.2% (inactive)
COc1cccc(C(=O)OCCn2nc3c4c(cccc42)C(=O)c2ccccc2-3)c1O	0.071% (active)
CC(C)(C)c1ccc(S(=O)(=O)O)s1	82.5% (inactive)
Cc1n[nH]c(=O)n(/N=C\c2c[nH]c3ccccc23)c1=O	89.1% (inactive)
CCCCCOC(=O)c1c(C)[nH]c(/C=C2\N=C(c3ccc[nH]3)C=C2OC)c1C	-14.7% (active)
COc1cccc2c1C(=O)c1c(O)c3c(c(O)c1C2=O)C[C@](O)(C(=O)CO)C[C@H]3O[C@@H]1C[C@@H](NC(=O)CCCCCN(C)C2(c3ccc(F)cc3)CC3CCC2C3)[C@H](O)[C@@H](C)O1 (stereo not given in full)	84.9% (inactive)
Cc1cn(C2CC(N=[N+]=[N-])C(COP(=O)(O)OP(=O)(O)OP(=O)(O)O)O2)c(=O)[nH]c1=O (stereo not given)	-96.5% (active)
O=C1CCC2=C3C4CCCCC4C(=O)C4CCCC(OC2C1)C34 (stereo not given)	-17.1% (active)
O=[N+]([O-])c1cccc(-c2nc3sccn3c2-c2ccnc(NCCCNS(=O)(=O)c3cccc(F)c3)n2)c1	-21.5% (active)
CCCSc1nc2ccc(C)cc2cc1/C=[N+](\[O-])c1ccccc1	14.1% (inactive)
COc1cc(C(=O)/C=C/c2c(C)n([O-])c3ccc(C)cc3[n+]2=O)cc(OC)c1OC	-42.6% (active)
Cc1cccc(OCC(O)CN2CCN(c3ccc(Cl)cc3)CC2)c1 (stereo not given)	97.9% (inactive)
COC(=O)C1CCc2sc3ncnc(Nc4cn[nH]c4C(=O)Nc4ccc(CN5CCN(C)CC5)cc4)c3c21 (stereo not given)	-28.8% (active)
CC(=O)CSc1ncnc2nc[nH]c12	103% (inactive)
COc1ccc(/C=C/C(=O)c2c(C)nc3ccccc3c2/C=C/c2ccccc2)cc1O	49.1% (inactive)
CN1CCN(c2ccc(/C=C/C(=O)c3ccc(O)cc3)cc2)CC1	115% (inactive)
